# Reference: PubChem BioAssay AID1851 (National Center for Advancing Translational Sciences (NCATS), 2009)
# Values joined by “and” are separate entries in the source; they are usually repeats but may differ in a detail not shown here. Equal values may be shown once. Out of some 16,000 compounds screened, about 5,800 (36%) were called active. Not shown: some 23% with an inconclusive outcome. The call rests on the fitted dose curve; in most records, active means well fitted curve in the direction sought with a large enough effect; inconclusive means small, poorly fitted or top-dose-only effect, or effect the other way; inactive means no such curve, though single readings can be large or run the other way. Some of the results follow. Some compounds were tested as several samples or in several runs, with calls that do not always agree.
# Target: Cytochrome P450 2C19 (Homo sapiens) (UniProt P33261)
# Experiment: Cytochrome panel assay with activity outcomes
# Conditions: recombinant CYP, pro-luciferin dealkylation, luminescence, p450-cyp2c19; series mostly up to 57.1 µM; activity, negative = inhibition: at the top concentration
# On the % scale 0 is the no-effect control and ±100 the full control effect.
# Cytochrome P450 2C19 (Homo sapiens), sequence (P33261 whole entry, looked up): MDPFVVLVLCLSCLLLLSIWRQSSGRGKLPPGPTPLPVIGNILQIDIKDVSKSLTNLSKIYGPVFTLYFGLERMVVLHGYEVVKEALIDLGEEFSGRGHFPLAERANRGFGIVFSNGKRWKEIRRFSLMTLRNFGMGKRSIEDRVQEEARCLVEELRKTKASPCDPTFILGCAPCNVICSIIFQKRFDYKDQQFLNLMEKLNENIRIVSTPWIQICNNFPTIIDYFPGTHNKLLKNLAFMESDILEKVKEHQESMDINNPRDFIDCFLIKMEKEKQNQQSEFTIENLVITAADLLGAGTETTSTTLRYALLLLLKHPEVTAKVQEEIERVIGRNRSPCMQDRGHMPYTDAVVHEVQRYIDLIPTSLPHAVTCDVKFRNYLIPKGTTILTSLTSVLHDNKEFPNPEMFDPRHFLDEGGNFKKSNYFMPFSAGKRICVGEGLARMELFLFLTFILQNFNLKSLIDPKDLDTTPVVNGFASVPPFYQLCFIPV
SMILES,AC50,"activity, negative = inhibition"
O=P(O)(O)CCP(=O)(O)O,–,13.6% [at 11.4 µM] (inactive)
NC(N)=NCCN=C(N)N,–,-3.51% [at 11.4 µM] (inactive)
CC1=NN(c2ccccc2)C(=O)[C@@H]1N=Nc1ccc([As](=O)(O)O)c(O)c1,–,22.8% [at 11.4 µM] (inactive)
CNC(=O)OCC[N+](C)(C)C,–,20.4% (inactive)
c1cncc([C@@H]2CCCCN2)c1,inactive and 2 µM (active),–
O=S(=O)(c1ccccc1)N1CCCCC1c1cccnc1 (configuration not stated),10 µM (active),–
C(=C/c1ccccc1)/CN1CCN(CCOC(c2ccccc2)c2ccccc2)CC1,10 µM (active),–
O=C(O)CNC(=O)[C@@H](CS)Cc1ccccc1,–,-6.8% (inactive)
O=C(CN1CCCCC1)Nc1ccc(Br)cc1C(=O)c1ccccc1Cl,7.94 µM (active),–
O=C(O)[C@H]1C[C@@H]1[C@H](NP(=O)(c1ccccc1)c1ccccc1)c1ccccc1,–,-17.6% (inactive)
Nc1nc(N)c2nc(CNc3ccc(C(=O)N[C@H](CCC(=O)O)C(=O)O)cc3)cnc2n1,–,2.1% (inactive)
O[Si@](CCCN1CCCCC1)(c1ccc(F)cc1)C1CCCCC1,–,-23.4% (inactive)
COc1ccc(OCC(=O)Nc2ccc(Cl)cc2C(=O)c2ccccc2)cc1,1 µM (active),–
CN(C(=O)Cc1ccc(Cl)c(Cl)c1)[C@H](CN1CCCC1)c1ccccc1,0.316 µM (active),–
CCCN1CCc2cccc3c2[C@@H]1Cc1ccc(O)c(O)c1-3,–,7.56% (inactive)
Cc1sc(NC(=O)C2C3CCC(O3)C2C(=O)O)c(C(=O)OC(C)C)c1-c1ccc(Cl)cc1 (configuration not stated),14.1 µM (active),–
CCC1=C(C[C@H]2NCCc3cc(OC)c(OC)cc32)C[C@H]2c3ccccc3CCN2C1,–,-4.76% [at 11.4 µM] (inactive)
C=C[C@]12CN(C)[C@H]3C1[C@@]1(C(=O)Nc4ccccc41)[C@H]1C[C@H]2[C@H]3CO1,–,12.4% [at 25.6 µM] (inactive)
COc1ccc2c(c1)[C@]13CCCC[C@@H]1[C@H](C2)N(C)CC3,–,-9.18% (inactive)
N[C@H](Cn1ccc(=O)[nH]c1=O)C(=O)O,–,23.1% (inactive)
CC(C)NC(=O)N1CCCC2(CCN(C(=O)Oc3ccccc3)CC2)C1,–,-29% (inactive)

SMILES,AC50,"activity, negative = inhibition"
COc1cc(CNC(=O)CCCC/C=C\C(C)C)ccc1O,inactive and 6.31 µM (active),–
CCNC(C)(C)[C@@H](SS)c1ccc(Br)cc1,–,-70.9% [at 11.4 µM] (inactive)
C[C@@H]1CC[C@@H]2N(C1)C[C@H]1[C@@](O)([C@H](O)C[C@]3(O)[C@H]4CC[C@H]5[C@]6(O)O[C@]4(C[C@]13O)[C@@]5(C)CC[C@@H]6O)[C@@]2(C)O,–,1.59% [at 11.4 µM] (inactive)
O=C(O)C(C(=O)O)P(=S)(S)c1ccccc1 (configuration not stated),–,23.5% [at 11.4 µM] (inactive)
C[N+]1(C)CCc2cc3c(cc2[C@@H]1[C@@H]1OC(=O)c2c1ccc1c2OCO1)OCO3,–,18.5% (inactive)
CCC1=C(C[C@H]2NCCc3ccccc32)C[C@@H]2c3cc(OC)c(OC)cc3CCN2C1,–,-23.2% [at 11.4 µM] (inactive)
CC(=O)N[C@@H]1CCSC1=O,–,14.5% [at 25.6 µM] (inactive)
c1csc(CN2CC[C@@]3(CCCNC3)C2)n1,–,-36.5% (inactive)
C[C@H](Br)C(=O)N[C@H](CO)C(=O)O,–,4.64% [at 11.4 µM] (inactive)
C=C(CC1(CNP(=O)(c2ccccc2)c2ccccc2)CC1)c1ccccc1,–,-61.1% (inactive)
O=C(c1ccccc1F)c1cn(CC(=O)N2CCOCC2)c2ccccc12,10 µM (active),–
c1ccc(CCN2CCOCC2)nc1,–,1.5% [at 11.4 µM] (inactive)
CCCN1CC[C@@H]2c3cc(O)ccc3CC[C@H]21,–,-19% (inactive)
C[C@@]12CC[C@H](O)C[C@@H]1CC[C@H]1[C@H]2CC[C@@]2(C)[C@@H](C3=CC(=O)OC3)CC[C@]12O,–,29% [at 25.6 µM] (inactive)
Cc1ccc(S(=O)(=O)NCC2CCC(C(=O)N3CCC4(CC3)OCCO4)CC2)cc1 (configuration not stated),14.1 µM (active),–
O=C(OC1CCN(CCCl)CC1)C(c1ccccc1)c1ccccc1,–,-33.4% (inactive)
CC12CN3CC(C)(CN(C1)C31CCSCC1)C2=O,–,-1.25% (inactive)
N#CCCCC[N+]12CN3CN(CN(C3)C1)C2,–,19.8% [at 11.4 µM] (inactive)
COC(=O)N1CCN(C(=O)Cc2ccc(Cl)c(Cl)c2)[C@H](CN2CCCC2)C1,inactive and 25.1 µM (active),–
C[N+](C)(C)[C@H](Cc1c[nH]c(=S)[nH]1)C(=O)O,–,-22.8% [at 11.4 µM] (inactive)
c1ccc2c(c1)Sc1ccccc1N2C[C@H]1CN2CCC1CC2,–,38.1% [at 11.4 µM] (inactive)
